Records with an inconclusive call do not appear. Calls of active or inactive are those of the source. Calls follow the shape of the dose curve; as a rule, active = well fitted inhibition curve with a large enough effect; inconclusive = small, poorly fitted or top-dose-only effect; inactive = no such curve, though single readings can be large or run the other way.

The test is described as follows: Primary qHTS for inhibitors of La Crosse Virus (LACV) - induced cell death in SH-SY5Y cells (AID 1508616).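 Also: top concentration of the series differs between compounds; higher means more rescue of cells from virus-induced death.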 The conditions noted are these: SH-SY5Y LACV cytopathicity rescue, ATP luminescence, 6 d; series mostly up to 4.29 µM. An excerpt: Assay Provider: Karin Peterson Ph.D.
National Institute of Allergy and Infection Diseases, National Institute of Health
La Crosse Virus (LACV) is a California serogroup mosquito-borne arbovirus, family Peribunyaviridae, which is an endemic pathogen in North America and can induce a rare, life-threatening neurological disease in children. LACV was first isolated in the early 1960s, from a summer "rural encephalitis" case in La Crosse, Wisconsin, USA. Since then, LACV encephalitis cases have been found in more than twenty states, with most cases in the Mississippi and Ohio River basins. The life cycle of LACV is maintained between the vector, the eastern tree-hole mosquito Aedes triseriatus, and vertebrate hosts including eastern gray squirrels (Sciurus carolinensis) and chipmunks (Tamiasstriatus grinseus). […] Most LACV infections in humans are asymptomatic or induce mild clinical symptoms of fever, headache, lethargy and vomiting. However, in some cases LACV can cause severe neuroinvasive disease, including encephalitis, meningitis, and meningoencephalitis, requiring hospitalization. To date, there is neither a licensed vaccine nor a Food and Drug Administration (FDA) approved antiviral therapy available to prevent or treat LACV encephalitis. The primary treatment for viral encephalitis is palliative care due to the lack of therapeutics. In the current study, we conducted a screen of 4,096 FDA approved and bioactive small molecules against LACV, by screening for rescue of LACV-induced cell death in SH-SY5Y cells.
LACV-induced cytopathicity assay
SEQUENCE No. (1,2, 3, etc.); […] (e.g., Cells, Incubation, Reagent, etc.); VALUE and DESCRIPTION.
1. Reagent; 2 uL; Cell solution.
3. Compounds; 23nL; Compound library
4. Reagent; 12 uL; LACV virus
6. Reagent; 24 uL; ATPLite (PerkinElmer)
7. Time; 5 min; Room temperature
8. Detection; Luminescence; View
NOTES (numbers refer to sequence above)
1. Seed 6000 SH-SY5Y cells (ATCC CRL-2266) in 2 microL/well media (DMEM/F12 10% FBS, 1x L-Glutamine, 1x Pyruvate, 1x NEAA, 1x Pen/Strep) in 384-well assay plates (tissue culture treated, white, solid bottom).
2. Incubate at 37 degrees C with 5% CO2 for 24 hr.
3. Dispense 23 nL/well compounds in DMSO via pin transfer.
4. Dispense 12 microL/well of LACV (LACV/human/1978) in media at 0.01 MOI.
5. Incubate at for 6 days at 37C 5% CO2
6. Dispense 24 microL/well of ATPLite 1step Luminescence assay system (PerkinElmer).
7. Incubate for 5 min at room temperature.
8. Read luminescence signal (Viewlux plate reader, PerkinElmer). Data was normalized with DMSO control wells containing LACV as 0%, and DMSO control wells without virus as 100%.
Consider `NS(=O)(=O)Cc1noc2ccccc12`, for which the compound was classed as inactive. Then `O=C(NCCc1c[nH]c2ccccc12)c1cccnc1`, with “inactive”; and `C#C[C@]1(O)CC[C@H]2[C@@H]3CCc4cc(OC)ccc4[C@H]3CC[C@@]21C`, with “inactive”. Then `CCNC(=O)/C=C/c1cccc(Br)c1`, with “inactive”. Then `O=C(CN1CCN(Cc2ccc3c(c2)OCO3)CC1)N1c2ccccc2Sc2ccccc21`, with “inactive”. For the compound `CC(=O)NO`, the compound was classed as inactive. For `O=C(O)CCNC(=O)c1ccccc1`, the compound was called inactive. Next, `CC(=O)Oc1ccc(C)cc1`: “inactive”; `NCc1ccccc1Sc1ccccc1CO`: “inactive”.

On to `Oc1ccc(Cl)cc1Cc1cc(Cl)ccc1O`, for which the compound was classed as inactive. Then `CCCCCCCCCCCCCCCC(=O)O`, with “inactive”; and `COC(=O)C(c1ccccc1Cl)N1CCc2sccc2C1` (stereo not given), with “inactive”.

On to `CCN1CCN(C(=O)N[C@@H](C(=O)N[C@@H]2C(=O)N3C(C(=O)O)=C(CSc4nnnn4C)CS[C@H]23)c2ccc(O)cc2)C(=O)C1=O`, for which the outcome was inactive. As for `CC(=O)NC(=O)c1ccccc1O`, the compound was called inactive. `CN(CCCN1c2ccccc2CCc2ccccc21)CC(=O)c1ccc(Cl)cc1`: the outcome was inactive. For the compound `O=[N+]([O-])c1ccc(/C=N\O)o1`, the compound was classed as inactive. Then `Oc1c(Cl)cc(Cl)c(Cl)c1Cc1c(O)c(Cl)cc(Cl)c1Cl`, with “inactive”; and `CN1CCN(C2=Nc3ccccc3Sc3ccc(Cl)cc32)CC1`, with “inactive”. For the compound `CC(C)[C@@H]1CC[C@@H](C)CC1=O`, the compound was called inactive. As for `O=[N+]([O-])c1cccc(S(=O)(=O)NCCNS(=O)(=O)c2cccc([N+](=O)[O-])c2)c1`, the call was inactive. In the case of `CC1(C)OC[C@@H]2O[C@@]3(C(=O)O)OC(C)(C)O[C@H]3[C@@H]2O1`, the outcome was inactive. Next, `CCCCCCCCCCCCCC[N+](C)(C)Cc1ccccc1`: “inactive”; `CC1CCc2c(N3CCC(O)CC3)c(F)cc3c(=O)c(C(=O)O)cn1c23` (stereo not given): “inactive”; `CCOc1ccc(NC(C)=O)cc1`: “inactive”. Then `CCOC(=O)[C@@](C)(N)Cc1ccc(O)c(O)c1`, with “inactive”; and `CCN(CC)CCNc1ccc(CO)c2sc3ccccc3c(=O)c12`, with “inactive”. For the compound `C[N+]12CCC(CC1)C(OC(=O)C(O)(c1ccccc1)c1ccccc1)C2` (stereo not given), the result was inactive. Next, `Cc1cccc(C)c1NC(=O)c1ccccc1C(=O)O`: “inactive”.

Turning to `CC(C)(Cc1c[nH]c2ccccc12)NCC(O)COc1ccccc1C#N` (stereo not given), the compound was classed as inactive.

For `CC(=O)O[C@H]1C[C@@H]2CC[C@@H]3[C@H](CC[C@@]4(C)[C@H]3C[C@H]([N+]3(C)CCCCC3)[C@@H]4OC(C)=O)[C@@]2(C)C[C@@H]1N1CCCCC1`, the compound was called inactive. Take `Cc1cccc(C)c1NC(=O)CN1CCCC1`: the result was inactive. Next, `CCOC(=O)C(C#N)=C(c1ccccc1)c1ccccc1`: “inactive”; `CCOc1ccccc1OCCN[C@H](C)Cc1ccc(OC)c(S(N)(=O)=O)c1`: “inactive”. Next, `CCN(CC)CCNC(=O)c1cc(Br)c(N)cc1OC`: “inactive”; `CCc1nn(CCCN2CCN(c3cccc(Cl)c3)CC2)c(=O)n1CCOc1ccccc1`: “inactive”. Then `COc1ccccc1N1CCN(CCCCNC(=O)c2ccc(-c3ccc(C(C)=O)cc3)cc2)CC1`, with “inactive”; and `C[N+]1(CC2COC(c3ccccc3)(C3CCCCC3)O2)CCCCC1` (stereo not given), with “inactive”. Turning to `CCCCCCCCOc1ccc(C(=O)c2ccccc2)c(O)c1`, the compound was classed as inactive.

As to `CNCCCCOc1ccccc1Cc1ccccc1`, the outcome was inactive.

Turning to `O=C(N/N=C/c1ccc([N+](=O)[O-])o1)c1ccc(O)cc1`, the result was inactive.

The values above are taken from PubChem BioAssay (NCATS).
